# Test results: PubChem BioAssay (EPA / NIEHS)
# Records with an inconclusive call do not appear. Calls of active or inactive are those of the source. How the source made its calls, unless noted: active means hit-call score of the fitted dose curve at least 0.9, where 1 is the maximum; inactive means score below 0.9.
# Legend:
# [1] = ATG_PBREM_CIS: Attagene CIS-FACTORIAL HepG2 Assay for human Phenobarbital-responsive Enhancer Module (PBREM) (AID 2282955); settings: HepG2 PBREM cis-reporter, Attagene multiplexed transcription; actives raise or lower the signal
# How it was run: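 HepG2 cells transiently transfected with multiple cis-regulated reporter transcription units; endogenous factor activity at the PBREM element measured as reporter mRNA 24 h after dosing, via RT-PCR and capillary electrophoresis of fluorescent fragments; bidirectional fitting versus DMSO.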
# [2] = molecular target: Paired box protein Pax-6 (Homo sapiens) (UniProt P26367); experiment: ATG_Pax6_CIS: Attagene CIS-FACTORIAL HepG2 Assay for human Paired Box 6 (PAX6) (AID 2282956); settings: HepG2 CIS-FACTORIAL PAX6 reporter transcription, RNA readout; actives raise or lower the signal
# How it was run: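 Multiplexed cis-reporter HepG2 system; 24 h treatment; reporter mRNA read by RT-PCR/CE fluorescence; bidirectional fit vs DMSO.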
# [3] = ATG_PXRE_CIS: Attagene CIS-FACTORIAL HepG2 Assay for human Pregnane X Receptor Element (PXRE) (AID 2282957); settings: HepG2 Attagene CIS-FACTORIAL PXRE reporter, mRNA; actives raise or lower the signal
# How it was run: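 HepG2 cells transiently transfected with cis-element-driven multiplexed reporter units; after 24 h chemical exposure, reporter mRNA measured by RT-PCR, 6-FAM labelling, HpaI digestion and capillary electrophoresis. Bidirectional fitting relative to DMSO.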
# [4] = ATG_Sox_CIS: Attagene CIS-FACTORIAL HepG2 Assay for human SRY-box transcription factor (SOX) (AID 2282960); settings: HepG2 Attagene cis-factorial SOX reporter, mRNA; actives raise or lower the signal
# How it was run: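 HepG2 cells transiently transfected with cis-element-driven multiple reporter transcription units, dosed 24 h; reporter mRNA measured by RT-PCR, FAM labelling, HpaI digestion and capillary electrophoresis. Bidirectional fit versus DMSO baseline.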
# [5] = ATG_SREBP_CIS: Attagene CIS-FACTORIAL HepG2 Assay for human Sterol Regulatory Element Binding (SREBP) (AID 2282962); settings: HepG2 Attagene cis-factorial SREBP reporter, mRNA; actives raise or lower the signal
# How it was run: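 mRNA induction of transfected cis-promoter reporters in HepG2 cells, 24 h post-dose. Detection: RT-PCR with 6-FAM-labelled products, HpaI digest, capillary electrophoresis. DMSO served as negative control and baseline.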
# [6] = molecular target: Signal transducer and activator of transcription 3 (Homo sapiens) (UniProt P40763); experiment: ATG_STAT3_CIS: Attagene CIS-FACTORIAL HepG2 Assay for human Signal Transducer and Activator of Transcription 3 (STAT3) (AID 2282963); settings: HepG2, Attagene cis-factorial STAT3 reporter transcription; actives raise or lower the signal
# How it was run: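 Endogenous STAT3-responsive cis-element activity was read in transiently transfected HepG2 cells after 24 h treatment. Reporter transcripts were quantified via RT-PCR and capillary electrophoresis, with DMSO as negative control and bidirectional curve fitting.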
# [7] = ATG_TA_CIS: Attagene CIS-FACTORIAL HepG2 Assay for human TA Basal Promoter (AID 2282964); settings: HepG2 Attagene CIS-factorial TA basal promoter reporter; actives raise or lower the signal
# How it was run: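 Background-control readout: TA basal promoter reporter mRNA, fitted in both directions relative to DMSO. Measured by RT-PCR and capillary electrophoresis 24 hours after treating HepG2 human liver cells transiently carrying multiplexed cis-regulated reporter constructs.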
# [8] = ATG_TCF_b_cat_CIS: Attagene CIS-FACTORIAL HepG2 Assay for human T-Cell-Factor with beta-catenin (TCF/b-cat) (AID 2282965); settings: HepG2 TCF/beta-catenin cis-reporter transcription, actives raise or lower the signal
# How it was run: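 Measured: reporter mRNA in HepG2 transiently transfected with cis-promoter reporter units, 24 h after chemical addition. Fitting was bidirectional, DMSO as negative control.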
# [9] = ATG_TAL_CIS: Attagene CIS-FACTORIAL HepG2 Assay for human TAL Basal Promoter (AID 2282966); settings: HepG2 Attagene cis-factorial TAL promoter reporter; actives raise or lower the signal;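 further: background control endpoint measuring basal TAL promoter reporter mRNA not a specific factor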
# How it was run: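 HepG2 cells transiently transfected with multiplexed cis-promoter reporter units, dosed 24 h. Reporter mRNA quantified by RT-PCR, 6-FAM labelling, HpaI digestion and capillary electrophoresis; TAL basal promoter serves as background control, fitted bidirectionally versus DMSO.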
# [10] = ATG_TGFb_CIS: Attagene CIS-FACTORIAL HepG2 Assay for human Transforming Growth Factor (TGF) (AID 2282967); settings: HepG2 Attagene CIS TGFb reporter, mRNA transcription; actives raise or lower the signal
# How it was run: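 Endogenous TGFB1-linked transcription factor activity read as reporter mRNA via RT-PCR and capillary electrophoresis, 24 h after dosing transiently transfected HepG2 cells. Gain or loss of signal fitted relative to DMSO.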
# [11] = ATG_VDRE_CIS: Attagene CIS-FACTORIAL HepG2 Assay for human Vitamin D Receptor Element (VDRE) (AID 2282968); settings: HepG2 VDRE cis-reporter transcription, actives raise or lower the signal
# How it was run: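 Reporter mRNA induction, quantified by capillary electrophoresis of fluorescently labelled RT-PCR products, was read 24 h after dosing HepG2 cells carrying transiently transfected cis-regulated reporter units; gain or loss relative to DMSO.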
# [12] = molecular target: X-box-binding protein 1 (Homo sapiens) (UniProt P17861); experiment: ATG_Xbp1_CIS: Attagene CIS-FACTORIAL HepG2 Assay for human X-box Binding Protein 1 (XBP1) (AID 2282972); settings: HepG2 XBP1 cis-element reporter, Attagene multiplex; actives raise or lower the signal
# How it was run: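 Fluorescence-labelled cDNA fragments from reporter transcripts, separated by capillary electrophoresis, give the signal. Source: HepG2 cells transfected with promoter-driven reporter units, harvested 24 h post-dose. DMSO served as reference for bidirectional curve fitting.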
# [13] = ATG_GAL4_TRANS: Attagene TRANS-FACTORIAL HepG2 Assay for GAL4 (Internal Marker) (AID 2282976; active means hit-call score of the fitted dose curve at least 0.9, where 1 is the maximum); settings: HepG2 Attagene TRANS GAL4 internal marker reporter
# How it was run: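 Background-control readout: GAL4-UAS reporter transcript in transiently transfected HepG2 cells after 24 h compound exposure. Measured by RT-PCR, 6-FAM primer extension, HpaI digest and capillary electrophoresis; gain-of-signal fit versus DMSO.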
# [14] = ATG_PPRE_CIS: Attagene CIS-FACTORIAL HepG2 Assay for human Peroxisome Proliferator-activated Response Element (PPRE) (AID 2282958); settings: HepG2 PPRE cis-element reporter, Attagene transcription factor profiling; actives raise or lower the signal
# How it was run: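 HepG2 cells transiently transfected with multiplexed cis-element reporter units measure endogenous transcription factor activity. After 24 h compound exposure, reporter mRNA is quantified by RT-PCR, 6-FAM labeling, HpaI digestion and capillary electrophoresis; bidirectional fits are made against DMSO baseline.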
# [15] = molecular target: Transcription factor Sp1 (Homo sapiens) (UniProt P08047); experiment: ATG_Sp1_CIS: Attagene CIS-FACTORIAL HepG2 Assay for human Specificity Protein 1 (Sp1) (AID 2282961); settings: HepG2 Sp1 cis-reporter transcription, actives raise or lower the signal
# How it was run: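 HepG2 cells transiently transfected with multiple reporter transcription units driven by cis-regulatory elements; Sp1-responsive reporter mRNA measured 24 h after dosing by RT-PCR and capillary electrophoresis fluorescence, fitted bidirectionally against DMSO baseline.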
# [16] = molecular target: Nuclear receptor subfamily 1 group I member 3 (Homo sapiens) (UniProt Q14994); experiment: ATG_CAR_TRANS: Attagene TRANS-FACTORIAL HepG2 Assay for human Constitutive Androstane Receptor (CAR) (AID 2282969; active means hit-call score of the fitted dose curve at least 0.9, where 1 is the maximum;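 further: activators raise reporter mRNA above DMSO so AC50 marks induction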); settings: HepG2 Attagene TRANS-FACTORIAL CAR reporter
# How it was run: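 Readout is reporter mRNA induction, quantified by fluorescent primer extension and capillary electrophoresis after RT-PCR. Cells were HepG2 transiently carrying chimeric NR-Gal4 constructs with GAL4-UAS reporters, treated for 24 h; activity scored upward from DMSO.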
# [17] = molecular target: Estrogen receptor (Homo sapiens) (UniProt P03372); experiment: ATG_ERa_TRANS: Attagene TRANS-FACTORIAL HepG2 Assay for human Estrogen Receptor alpha (ERa) (AID 2282970; active means hit-call score of the fitted dose curve at least 0.9, where 1 is the maximum); settings: HepG2 Attagene TRANS ERa GAL4 reporter, mRNA
# How it was run: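 HepG2 cells transiently transfected with multiplexed GAL4-UAS reporter units read out chimeric NR-Gal4 activity. After 24 h compound exposure, reporter mRNA was quantified by RT-PCR, 6-FAM labeling, HpaI digestion and capillary electrophoresis, relative to DMSO.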
# [18] = ATG_RORE_CIS: Attagene CIS-FACTORIAL HepG2 Assay for human RAR-related Orphan Receptor Element (RORE) (AID 2282959); settings: HepG2 Attagene cis-factorial RORE reporter, mRNA; actives raise or lower the signal
# How it was run: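 HepG2 cells transiently transfected with multiple cis-element reporter transcription units, exposed to chemical for 24 h. Reporter mRNA quantified by RT-PCR, 6-FAM primer-extension labeling, HpaI digestion and capillary electrophoresis; bidirectional fit versus DMSO baseline.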
# [19] = ATG_M_19_TRANS: Attagene TRANS-FACTORIAL HepG2 Assay for M19 Transcription Factor (Internal Marker) (AID 2282974; active means hit-call score of the fitted dose curve at least 0.9, where 1 is the maximum); settings: HepG2 Attagene TRANS-FACTORIAL M19 internal marker reporter
# How it was run: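 HepG2 cells transiently transfected with multiple GAL4-UAS reporter transcription units were exposed to chemicals for 24 h. Reporter mRNA was read by RT-PCR, 6-FAM primer extension, HpaI digestion and capillary electrophoresis; gain of signal fitted relative to DMSO.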
# [20] = molecular target: Steroid hormone receptor ERR1 (Homo sapiens) (UniProt P11474); experiment: ATG_ERRa_TRANS: Attagene TRANS-FACTORIAL HepG2 Assay for human Estrogen-Related Receptor alpha (ERRa) (AID 2282971; active means hit-call score of the fitted dose curve at least 0.9, where 1 is the maximum); settings: HepG2 Attagene TRANS reporter, ERRa transactivation
# How it was run: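 HepG2 cells transiently transfected with GAL4-UAS reporter units and chimeric NR-Gal4 constructs; after 24 hour compound incubation, reporter mRNA quantified by RT-PCR, fluorescent labelling and capillary electrophoresis, gain of signal versus DMSO.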
# Nuclear receptor subfamily 1 group I member 3 (Homo sapiens), sequence (Q14994 whole entry, looked up, the tested form may be a part): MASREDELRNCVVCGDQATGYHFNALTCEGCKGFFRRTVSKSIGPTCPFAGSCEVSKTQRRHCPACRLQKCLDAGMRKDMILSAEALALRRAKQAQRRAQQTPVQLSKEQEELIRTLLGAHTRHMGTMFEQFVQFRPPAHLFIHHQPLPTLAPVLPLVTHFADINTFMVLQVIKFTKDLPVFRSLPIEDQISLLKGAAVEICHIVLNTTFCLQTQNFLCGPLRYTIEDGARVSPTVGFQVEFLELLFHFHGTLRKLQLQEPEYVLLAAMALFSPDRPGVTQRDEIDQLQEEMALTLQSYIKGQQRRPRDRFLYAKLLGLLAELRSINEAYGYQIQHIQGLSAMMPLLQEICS
# Paired box protein Pax-6 (Homo sapiens), sequence (P26367 whole entry, looked up): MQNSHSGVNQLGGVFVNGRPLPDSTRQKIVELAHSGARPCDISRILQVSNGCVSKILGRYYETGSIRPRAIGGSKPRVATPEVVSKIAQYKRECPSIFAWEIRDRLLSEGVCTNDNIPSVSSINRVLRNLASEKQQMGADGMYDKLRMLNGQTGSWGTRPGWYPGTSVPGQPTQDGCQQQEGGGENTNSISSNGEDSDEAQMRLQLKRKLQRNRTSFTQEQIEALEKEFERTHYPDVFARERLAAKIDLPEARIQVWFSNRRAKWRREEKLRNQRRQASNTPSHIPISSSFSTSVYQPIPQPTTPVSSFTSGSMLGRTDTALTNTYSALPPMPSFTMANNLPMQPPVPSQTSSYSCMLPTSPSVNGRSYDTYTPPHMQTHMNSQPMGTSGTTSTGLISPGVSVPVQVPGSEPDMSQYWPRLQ
# Signal transducer and activator of transcription 3 (Homo sapiens), sequence (P40763 whole entry, looked up): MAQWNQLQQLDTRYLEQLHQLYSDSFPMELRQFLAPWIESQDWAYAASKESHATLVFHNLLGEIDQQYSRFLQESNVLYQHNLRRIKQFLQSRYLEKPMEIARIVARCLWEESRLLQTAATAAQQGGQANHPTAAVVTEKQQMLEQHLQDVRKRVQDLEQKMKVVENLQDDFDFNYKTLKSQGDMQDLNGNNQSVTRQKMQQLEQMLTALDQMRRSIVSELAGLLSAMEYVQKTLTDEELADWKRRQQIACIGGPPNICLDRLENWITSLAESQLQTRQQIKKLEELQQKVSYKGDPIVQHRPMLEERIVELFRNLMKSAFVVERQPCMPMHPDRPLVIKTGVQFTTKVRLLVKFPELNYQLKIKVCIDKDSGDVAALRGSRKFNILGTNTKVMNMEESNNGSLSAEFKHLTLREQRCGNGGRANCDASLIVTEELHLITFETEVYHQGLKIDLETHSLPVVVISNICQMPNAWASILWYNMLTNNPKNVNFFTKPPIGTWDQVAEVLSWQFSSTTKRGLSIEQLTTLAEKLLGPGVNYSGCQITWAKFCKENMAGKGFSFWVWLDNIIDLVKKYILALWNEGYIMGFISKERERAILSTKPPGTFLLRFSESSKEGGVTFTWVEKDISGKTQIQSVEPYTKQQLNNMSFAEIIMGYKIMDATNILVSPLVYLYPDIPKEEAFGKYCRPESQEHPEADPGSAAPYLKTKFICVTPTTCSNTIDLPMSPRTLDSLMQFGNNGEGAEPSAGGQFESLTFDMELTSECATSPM
# X-box-binding protein 1 (Homo sapiens), sequence (P17861 whole entry, looked up, the tested form may be a part): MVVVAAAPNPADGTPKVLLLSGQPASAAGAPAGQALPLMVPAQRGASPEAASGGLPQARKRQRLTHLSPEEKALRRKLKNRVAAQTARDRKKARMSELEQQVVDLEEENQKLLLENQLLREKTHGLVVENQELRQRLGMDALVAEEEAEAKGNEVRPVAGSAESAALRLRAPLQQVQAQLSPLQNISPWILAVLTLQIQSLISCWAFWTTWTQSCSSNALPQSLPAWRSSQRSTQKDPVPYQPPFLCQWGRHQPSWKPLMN
# Transcription factor Sp1 (Homo sapiens), sequence (P08047 whole entry, looked up): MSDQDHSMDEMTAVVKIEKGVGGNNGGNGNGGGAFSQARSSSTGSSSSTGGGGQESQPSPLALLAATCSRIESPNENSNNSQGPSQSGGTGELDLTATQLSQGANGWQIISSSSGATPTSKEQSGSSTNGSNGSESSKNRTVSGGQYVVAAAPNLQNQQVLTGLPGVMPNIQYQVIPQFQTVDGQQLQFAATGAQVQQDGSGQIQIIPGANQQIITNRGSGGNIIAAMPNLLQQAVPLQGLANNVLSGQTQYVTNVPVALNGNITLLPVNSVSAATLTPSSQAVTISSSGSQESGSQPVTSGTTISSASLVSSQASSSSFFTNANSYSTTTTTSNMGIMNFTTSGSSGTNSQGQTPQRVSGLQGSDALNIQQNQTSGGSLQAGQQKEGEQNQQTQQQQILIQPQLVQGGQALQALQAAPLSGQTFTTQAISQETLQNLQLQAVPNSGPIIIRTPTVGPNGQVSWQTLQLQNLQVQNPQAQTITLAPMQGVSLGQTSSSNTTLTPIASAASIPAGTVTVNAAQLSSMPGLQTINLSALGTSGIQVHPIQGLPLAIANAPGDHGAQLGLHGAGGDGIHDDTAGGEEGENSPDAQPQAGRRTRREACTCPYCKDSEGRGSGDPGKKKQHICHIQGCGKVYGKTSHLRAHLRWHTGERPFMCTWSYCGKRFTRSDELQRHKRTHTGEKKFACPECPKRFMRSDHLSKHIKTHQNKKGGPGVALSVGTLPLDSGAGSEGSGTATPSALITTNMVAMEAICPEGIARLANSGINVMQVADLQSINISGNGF
# Estrogen receptor (Homo sapiens), sequence (P03372 whole entry, looked up, the tested form may be a part): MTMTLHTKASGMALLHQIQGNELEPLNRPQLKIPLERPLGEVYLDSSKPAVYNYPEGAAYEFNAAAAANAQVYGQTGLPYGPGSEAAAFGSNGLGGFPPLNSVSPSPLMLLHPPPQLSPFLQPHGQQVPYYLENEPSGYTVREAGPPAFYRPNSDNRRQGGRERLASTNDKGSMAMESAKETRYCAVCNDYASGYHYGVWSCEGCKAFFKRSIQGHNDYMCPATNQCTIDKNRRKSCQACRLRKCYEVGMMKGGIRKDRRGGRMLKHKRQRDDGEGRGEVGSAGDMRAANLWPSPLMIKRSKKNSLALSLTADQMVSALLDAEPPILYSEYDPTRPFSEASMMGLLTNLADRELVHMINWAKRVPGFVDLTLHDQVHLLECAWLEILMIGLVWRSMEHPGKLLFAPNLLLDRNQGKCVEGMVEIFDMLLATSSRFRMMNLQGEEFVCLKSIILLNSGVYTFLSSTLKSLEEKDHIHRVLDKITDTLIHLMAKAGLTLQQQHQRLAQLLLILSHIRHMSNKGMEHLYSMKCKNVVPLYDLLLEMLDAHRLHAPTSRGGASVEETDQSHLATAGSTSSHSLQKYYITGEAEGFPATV
# Steroid hormone receptor ERR1 (Homo sapiens), sequence (P11474 whole entry, looked up, the tested form may be a part): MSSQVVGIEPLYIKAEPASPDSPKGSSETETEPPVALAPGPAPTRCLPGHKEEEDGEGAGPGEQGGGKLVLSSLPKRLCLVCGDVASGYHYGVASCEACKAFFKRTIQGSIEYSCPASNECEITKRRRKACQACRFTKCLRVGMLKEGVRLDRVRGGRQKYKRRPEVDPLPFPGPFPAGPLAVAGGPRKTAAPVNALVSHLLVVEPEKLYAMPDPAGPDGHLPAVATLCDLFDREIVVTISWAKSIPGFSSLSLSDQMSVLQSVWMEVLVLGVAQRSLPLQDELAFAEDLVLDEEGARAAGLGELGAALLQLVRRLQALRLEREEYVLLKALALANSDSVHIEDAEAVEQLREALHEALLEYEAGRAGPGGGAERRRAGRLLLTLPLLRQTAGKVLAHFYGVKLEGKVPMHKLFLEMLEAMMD
smiles,measurement,setting,value
CC(=O)OC(C)c1ccccc1 (stereo unspecified),outcome,[1],inactive
same,outcome,[2],inactive
same,AC50,[3],37.6 µM (active)
same,outcome,[4],inactive
same,outcome,[5],inactive
same,outcome,[6],inactive
same,outcome,[7],inactive
same,outcome,[8],inactive
same,outcome,[9],inactive
same,outcome,[10],inactive
same,outcome,[11],inactive
same,outcome,[12],inactive
same,outcome,[13],inactive
CCCCCC1=CCCC1=O,outcome,[1],inactive
same,outcome,[2],inactive
same,outcome,[14],inactive
same,outcome,[4],inactive
same,outcome,[15],inactive
same,outcome,[5],inactive
same,outcome,[6],inactive
same,outcome,[7],inactive
same,outcome,[8],inactive
same,outcome,[9],inactive
same,outcome,[10],inactive
same,outcome,[11],inactive
same,outcome,[16],inactive
same,outcome,[17],inactive
same,outcome,[12],inactive
CC(CCC(=O)O)(c1ccc(O)cc1)c1ccc(O)cc1,outcome,[1],inactive
same,outcome,[2],inactive
same,outcome,[14],inactive
same,outcome,[18],inactive
same,outcome,[4],inactive
same,outcome,[15],inactive
same,outcome,[5],inactive
same,outcome,[6],inactive
same,outcome,[7],inactive
same,outcome,[8],inactive
same,outcome,[9],inactive
same,outcome,[10],inactive
same,outcome,[11],inactive
same,AC50,[17],16.4 µM (active)
same,outcome,[12],inactive
same,outcome,[19],inactive
same,outcome,[13],inactive
Oc1ccccc1Cc1ccccc1O,outcome,[1],inactive
same,AC50,[3],26.3 µM (active)
same,outcome,[14],inactive
same,outcome,[18],inactive
same,outcome,[4],inactive
same,outcome,[15],inactive
same,AC50,[5],64.5 µM (active)
same,outcome,[6],inactive
same,outcome,[7],inactive
same,AC50,[8],37.9 µM (active)
same,outcome,[9],inactive
same,outcome,[10],inactive
same,AC50,[11],133 µM (active)
same,AC50,[17],18.1 µM (active)
same,AC50,[12],144 µM (active)
same,outcome,[19],inactive
same,outcome,[13],inactive
CCCCC1CCC(=O)O1 (stereo unspecified),outcome,[1],inactive
same,outcome,[2],inactive
same,AC50,[3],22.4 µM (active)
same,outcome,[4],inactive
same,outcome,[15],inactive
same,outcome,[6],inactive
same,outcome,[7],inactive
same,outcome,[8],inactive
same,outcome,[9],inactive
same,outcome,[10],inactive
same,outcome,[16],inactive
same,outcome,[17],inactive
same,outcome,[20],inactive
same,outcome,[12],inactive
same,outcome,[19],inactive
CCCC=C(C=O)CC,outcome,[1],inactive
same,outcome,[2],inactive
same,AC50,[3],7.92 µM (active)
same,outcome,[4],inactive
same,outcome,[5],inactive
same,outcome,[6],inactive
same,outcome,[7],inactive
same,outcome,[9],inactive
same,outcome,[10],inactive
same,outcome,[11],inactive
same,outcome,[17],inactive
same,outcome,[12],inactive
same,outcome,[19],inactive
O=C(O[C@@H]1Cc2c(O)cc(O)cc2O[C@@H]1c1cc(O)c(O)c(O)c1)c1cc(O)c(O)c(O)c1,outcome,[1],inactive
same,outcome,[2],inactive
same,outcome,[3],inactive
same,outcome,[4],inactive
same,outcome,[5],inactive
same,outcome,[6],inactive
same,outcome,[7],inactive
same,AC50,[8],36 µM (active)
same,outcome,[9],inactive
same,outcome,[10],inactive
same,outcome,[11],inactive
same,outcome,[17],inactive
same,outcome,[12],inactive
same,outcome,[13],inactive
O=c1c(O)c(-c2ccc(O)cc2O)oc2cc(O)cc(O)c12,outcome,[1],inactive
same,outcome,[2],inactive
same,AC50,[3],26.5 µM (active)
same,outcome,[4],inactive
same,outcome,[15],inactive
same,outcome,[5],inactive
same,outcome,[6],inactive
same,outcome,[7],inactive
same,outcome,[9],inactive
same,outcome,[10],inactive
same,outcome,[11],inactive
same,outcome,[16],inactive
same,AC50,[17],59.4 µM (active)
same,outcome,[12],inactive
same,outcome,[19],inactive
C=C(C)[C@@H]1CC=C(C)CC1,outcome,[1],inactive
same,outcome,[2],inactive
same,outcome,[3],inactive
same,outcome,[4],inactive
same,outcome,[15],inactive
same,outcome,[5],inactive
same,outcome,[7],inactive
same,outcome,[8],inactive
same,outcome,[9],inactive
same,outcome,[10],inactive
same,outcome,[12],inactive
same,outcome,[19],inactive
